# Key:
# [1] = target: T1, Ephrin type-A receptor 3 (Homo sapiens) (UniProt P29320); details: at 10 µM
# T1 sequence (whole entry): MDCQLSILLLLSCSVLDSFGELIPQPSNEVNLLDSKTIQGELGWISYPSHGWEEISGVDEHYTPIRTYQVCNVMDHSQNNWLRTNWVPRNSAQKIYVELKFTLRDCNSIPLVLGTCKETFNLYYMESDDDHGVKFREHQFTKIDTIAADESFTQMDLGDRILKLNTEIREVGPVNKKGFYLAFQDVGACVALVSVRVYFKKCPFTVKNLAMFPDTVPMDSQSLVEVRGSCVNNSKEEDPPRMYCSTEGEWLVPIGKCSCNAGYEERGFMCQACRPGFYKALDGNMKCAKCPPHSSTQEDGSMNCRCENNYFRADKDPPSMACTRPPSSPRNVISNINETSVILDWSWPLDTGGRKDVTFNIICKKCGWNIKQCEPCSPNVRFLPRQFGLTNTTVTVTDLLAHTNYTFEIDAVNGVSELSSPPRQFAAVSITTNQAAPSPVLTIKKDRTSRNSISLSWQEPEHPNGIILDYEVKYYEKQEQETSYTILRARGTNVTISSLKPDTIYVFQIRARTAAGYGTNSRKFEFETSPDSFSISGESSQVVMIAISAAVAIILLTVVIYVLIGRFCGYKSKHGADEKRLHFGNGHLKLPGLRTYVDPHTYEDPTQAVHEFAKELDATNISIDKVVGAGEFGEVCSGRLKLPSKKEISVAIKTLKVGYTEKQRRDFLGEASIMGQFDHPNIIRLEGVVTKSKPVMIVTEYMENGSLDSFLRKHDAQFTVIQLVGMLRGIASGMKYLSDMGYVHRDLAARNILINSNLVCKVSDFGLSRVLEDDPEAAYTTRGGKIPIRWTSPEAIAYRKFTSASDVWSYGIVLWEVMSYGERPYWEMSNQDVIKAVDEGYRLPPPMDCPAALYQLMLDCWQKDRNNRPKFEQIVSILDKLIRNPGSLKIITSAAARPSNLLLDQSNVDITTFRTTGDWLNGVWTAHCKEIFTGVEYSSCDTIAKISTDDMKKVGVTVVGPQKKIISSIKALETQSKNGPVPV
# [2] = target: Ephrin type-A receptor 4 (Homo sapiens) (UniProt P54764); details: at 1 µM
# Chain of Ephrin type-A receptor 4 (Homo sapiens) (P54764 whole entry): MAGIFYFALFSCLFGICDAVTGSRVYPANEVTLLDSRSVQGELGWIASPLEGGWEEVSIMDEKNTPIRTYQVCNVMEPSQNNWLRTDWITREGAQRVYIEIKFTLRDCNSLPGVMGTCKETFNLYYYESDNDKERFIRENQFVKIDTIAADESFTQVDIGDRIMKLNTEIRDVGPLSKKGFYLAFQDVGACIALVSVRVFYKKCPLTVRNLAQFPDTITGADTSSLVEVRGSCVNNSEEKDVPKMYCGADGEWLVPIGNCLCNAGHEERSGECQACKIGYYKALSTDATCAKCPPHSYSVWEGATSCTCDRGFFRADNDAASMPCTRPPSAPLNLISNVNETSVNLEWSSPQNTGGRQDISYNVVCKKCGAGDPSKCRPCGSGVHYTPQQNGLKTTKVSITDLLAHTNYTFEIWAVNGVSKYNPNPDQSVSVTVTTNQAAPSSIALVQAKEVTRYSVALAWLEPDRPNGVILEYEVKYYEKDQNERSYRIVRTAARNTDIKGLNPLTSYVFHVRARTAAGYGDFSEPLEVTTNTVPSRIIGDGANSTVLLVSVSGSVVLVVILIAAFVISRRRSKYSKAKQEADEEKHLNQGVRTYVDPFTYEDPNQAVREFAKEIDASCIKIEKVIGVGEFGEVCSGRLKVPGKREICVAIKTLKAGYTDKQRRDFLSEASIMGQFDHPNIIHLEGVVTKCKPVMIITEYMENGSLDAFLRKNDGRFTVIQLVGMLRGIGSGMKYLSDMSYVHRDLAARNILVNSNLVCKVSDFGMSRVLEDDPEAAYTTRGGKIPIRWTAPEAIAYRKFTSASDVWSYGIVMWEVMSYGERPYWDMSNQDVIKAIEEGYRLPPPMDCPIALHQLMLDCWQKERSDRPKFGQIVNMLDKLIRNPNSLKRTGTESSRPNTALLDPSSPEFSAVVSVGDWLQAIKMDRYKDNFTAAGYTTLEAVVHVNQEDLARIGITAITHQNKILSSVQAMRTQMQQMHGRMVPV
# [3] = target: Ephrin type-A receptor 4 (Homo sapiens) (UniProt P54764); details: at 10 µM
# [4] = target: Ephrin type-A receptor 5 (Homo sapiens) (UniProt P54756); details: at 1 µM
# Chain of Ephrin type-A receptor 5 (Homo sapiens) (P54756 whole entry): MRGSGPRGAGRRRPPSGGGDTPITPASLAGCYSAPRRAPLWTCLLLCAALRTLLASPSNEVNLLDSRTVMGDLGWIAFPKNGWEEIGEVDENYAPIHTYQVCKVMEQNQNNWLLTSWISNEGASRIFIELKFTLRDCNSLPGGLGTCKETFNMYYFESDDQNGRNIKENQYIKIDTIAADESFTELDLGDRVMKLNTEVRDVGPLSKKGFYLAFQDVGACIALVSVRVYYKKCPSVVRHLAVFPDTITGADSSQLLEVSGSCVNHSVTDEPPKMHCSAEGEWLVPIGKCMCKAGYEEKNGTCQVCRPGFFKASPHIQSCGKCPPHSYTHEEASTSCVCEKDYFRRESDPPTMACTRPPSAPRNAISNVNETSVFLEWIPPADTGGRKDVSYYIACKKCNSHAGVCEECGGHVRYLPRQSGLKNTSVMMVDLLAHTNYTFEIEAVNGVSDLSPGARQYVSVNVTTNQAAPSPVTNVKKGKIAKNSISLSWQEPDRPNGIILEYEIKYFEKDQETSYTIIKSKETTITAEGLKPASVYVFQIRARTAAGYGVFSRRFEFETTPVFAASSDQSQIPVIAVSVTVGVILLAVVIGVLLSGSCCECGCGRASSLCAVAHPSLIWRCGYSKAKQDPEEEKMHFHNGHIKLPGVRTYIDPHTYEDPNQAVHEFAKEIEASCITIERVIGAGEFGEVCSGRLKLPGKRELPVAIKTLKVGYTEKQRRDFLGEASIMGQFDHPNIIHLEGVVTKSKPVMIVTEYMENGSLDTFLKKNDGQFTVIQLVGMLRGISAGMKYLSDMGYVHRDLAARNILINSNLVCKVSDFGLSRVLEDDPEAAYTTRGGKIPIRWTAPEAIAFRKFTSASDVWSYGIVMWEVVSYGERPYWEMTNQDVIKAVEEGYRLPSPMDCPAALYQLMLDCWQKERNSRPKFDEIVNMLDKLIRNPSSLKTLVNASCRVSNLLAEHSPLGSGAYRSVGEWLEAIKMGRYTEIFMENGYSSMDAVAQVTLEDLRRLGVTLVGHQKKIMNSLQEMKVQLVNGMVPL
# [5] = target: Ephrin type-A receptor 5 (Homo sapiens) (UniProt P54756); details: at 10 µM
# [6] = target: Ephrin type-A receptor 7 (Homo sapiens) (UniProt Q15375); details: at 1 µM
# Chain of Ephrin type-A receptor 7 (Homo sapiens) (Q15375 28-998 limits assumed): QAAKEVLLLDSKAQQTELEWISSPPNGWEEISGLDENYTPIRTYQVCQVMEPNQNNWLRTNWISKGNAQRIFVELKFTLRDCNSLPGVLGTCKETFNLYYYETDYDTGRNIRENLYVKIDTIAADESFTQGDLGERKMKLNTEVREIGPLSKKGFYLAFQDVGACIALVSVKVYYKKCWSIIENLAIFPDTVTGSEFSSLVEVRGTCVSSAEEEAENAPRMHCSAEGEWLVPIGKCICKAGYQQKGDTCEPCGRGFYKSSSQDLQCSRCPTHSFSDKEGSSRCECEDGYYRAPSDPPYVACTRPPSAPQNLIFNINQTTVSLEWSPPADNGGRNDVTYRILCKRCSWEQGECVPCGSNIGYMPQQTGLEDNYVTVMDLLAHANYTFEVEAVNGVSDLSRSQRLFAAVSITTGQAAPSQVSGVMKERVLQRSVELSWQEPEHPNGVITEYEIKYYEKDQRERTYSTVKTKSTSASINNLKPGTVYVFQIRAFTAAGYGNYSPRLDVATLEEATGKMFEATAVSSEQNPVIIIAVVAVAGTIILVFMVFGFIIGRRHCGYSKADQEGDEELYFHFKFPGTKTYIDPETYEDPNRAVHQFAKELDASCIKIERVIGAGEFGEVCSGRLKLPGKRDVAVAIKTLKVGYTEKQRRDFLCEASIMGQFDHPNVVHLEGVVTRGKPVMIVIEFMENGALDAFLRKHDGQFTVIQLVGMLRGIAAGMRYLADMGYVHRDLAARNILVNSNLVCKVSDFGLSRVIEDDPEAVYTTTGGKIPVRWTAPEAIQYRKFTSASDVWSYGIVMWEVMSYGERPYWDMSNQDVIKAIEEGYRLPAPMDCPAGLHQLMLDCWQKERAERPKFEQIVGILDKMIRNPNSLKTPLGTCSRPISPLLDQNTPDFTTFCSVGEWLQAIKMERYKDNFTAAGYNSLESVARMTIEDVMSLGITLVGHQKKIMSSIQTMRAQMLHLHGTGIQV
# [7] = target: Ephrin type-A receptor 7 (Homo sapiens) (UniProt Q15375); details: at 10 µM
# [8] = target: T2, Ephrin type-A receptor 8 (Homo sapiens) (UniProt P29322); details: at 1 µM
# T2 sequence (whole entry): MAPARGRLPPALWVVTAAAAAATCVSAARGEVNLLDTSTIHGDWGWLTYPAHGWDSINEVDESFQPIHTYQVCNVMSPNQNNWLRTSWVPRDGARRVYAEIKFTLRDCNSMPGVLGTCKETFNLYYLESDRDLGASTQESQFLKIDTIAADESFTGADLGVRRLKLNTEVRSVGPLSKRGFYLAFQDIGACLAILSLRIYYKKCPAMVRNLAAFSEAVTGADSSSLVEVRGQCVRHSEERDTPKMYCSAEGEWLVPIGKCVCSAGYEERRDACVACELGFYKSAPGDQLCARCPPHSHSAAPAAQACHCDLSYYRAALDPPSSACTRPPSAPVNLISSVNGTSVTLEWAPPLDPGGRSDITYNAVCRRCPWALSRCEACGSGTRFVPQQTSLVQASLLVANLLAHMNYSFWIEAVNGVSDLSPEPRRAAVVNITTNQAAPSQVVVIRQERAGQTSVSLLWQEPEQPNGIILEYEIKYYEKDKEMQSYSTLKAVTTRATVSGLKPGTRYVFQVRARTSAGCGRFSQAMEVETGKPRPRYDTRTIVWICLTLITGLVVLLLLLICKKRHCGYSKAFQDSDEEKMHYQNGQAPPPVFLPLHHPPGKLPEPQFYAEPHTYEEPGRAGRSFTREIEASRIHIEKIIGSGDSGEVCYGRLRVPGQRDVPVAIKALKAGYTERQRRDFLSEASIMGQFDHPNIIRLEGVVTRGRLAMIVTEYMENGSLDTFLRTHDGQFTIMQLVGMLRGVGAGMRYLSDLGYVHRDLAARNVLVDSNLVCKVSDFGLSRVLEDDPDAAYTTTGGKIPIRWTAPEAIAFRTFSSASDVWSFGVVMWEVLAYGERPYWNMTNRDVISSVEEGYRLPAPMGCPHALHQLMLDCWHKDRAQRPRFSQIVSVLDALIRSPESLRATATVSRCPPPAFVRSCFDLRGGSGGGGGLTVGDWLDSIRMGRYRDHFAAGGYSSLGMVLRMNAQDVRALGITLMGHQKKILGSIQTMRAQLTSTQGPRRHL
# [9] = target: T2, Ephrin type-A receptor 8 (Homo sapiens); details: at 10 µM
# [10] = target: T3, Ephrin type-B receptor 1 (Homo sapiens) (UniProt P54762); details: at 1 µM
# T3 sequence (whole entry): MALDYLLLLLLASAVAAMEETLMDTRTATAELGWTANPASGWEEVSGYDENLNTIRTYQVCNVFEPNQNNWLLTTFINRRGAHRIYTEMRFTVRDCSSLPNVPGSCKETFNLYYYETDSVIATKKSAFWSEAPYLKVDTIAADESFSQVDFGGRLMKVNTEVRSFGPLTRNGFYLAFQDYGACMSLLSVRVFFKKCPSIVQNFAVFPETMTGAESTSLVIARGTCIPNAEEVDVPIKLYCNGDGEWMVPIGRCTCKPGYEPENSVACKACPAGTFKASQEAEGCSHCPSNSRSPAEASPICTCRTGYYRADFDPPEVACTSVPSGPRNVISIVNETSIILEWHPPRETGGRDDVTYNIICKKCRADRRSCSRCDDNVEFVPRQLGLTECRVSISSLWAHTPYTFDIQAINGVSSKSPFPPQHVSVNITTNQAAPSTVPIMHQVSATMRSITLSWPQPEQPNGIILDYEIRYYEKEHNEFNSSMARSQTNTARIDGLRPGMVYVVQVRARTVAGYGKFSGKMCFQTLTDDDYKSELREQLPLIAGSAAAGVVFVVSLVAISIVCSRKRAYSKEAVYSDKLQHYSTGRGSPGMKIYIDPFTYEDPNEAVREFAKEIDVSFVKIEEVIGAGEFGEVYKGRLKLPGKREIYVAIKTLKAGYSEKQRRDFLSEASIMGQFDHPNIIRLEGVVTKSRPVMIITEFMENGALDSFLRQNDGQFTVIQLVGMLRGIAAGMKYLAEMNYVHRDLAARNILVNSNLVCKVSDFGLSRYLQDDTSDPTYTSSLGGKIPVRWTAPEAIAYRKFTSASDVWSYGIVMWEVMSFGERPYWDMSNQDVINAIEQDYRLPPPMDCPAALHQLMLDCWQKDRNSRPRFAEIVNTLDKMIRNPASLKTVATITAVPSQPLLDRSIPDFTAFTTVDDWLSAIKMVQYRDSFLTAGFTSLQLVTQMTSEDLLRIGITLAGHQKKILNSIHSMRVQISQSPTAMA
# [11] = target: T3, Ephrin type-B receptor 1 (Homo sapiens); details: at 10 µM
# [12] = target: T4, Ephrin type-B receptor 2 (Homo sapiens) (UniProt P29323); details: at 1 µM
# T4 sequence (whole entry): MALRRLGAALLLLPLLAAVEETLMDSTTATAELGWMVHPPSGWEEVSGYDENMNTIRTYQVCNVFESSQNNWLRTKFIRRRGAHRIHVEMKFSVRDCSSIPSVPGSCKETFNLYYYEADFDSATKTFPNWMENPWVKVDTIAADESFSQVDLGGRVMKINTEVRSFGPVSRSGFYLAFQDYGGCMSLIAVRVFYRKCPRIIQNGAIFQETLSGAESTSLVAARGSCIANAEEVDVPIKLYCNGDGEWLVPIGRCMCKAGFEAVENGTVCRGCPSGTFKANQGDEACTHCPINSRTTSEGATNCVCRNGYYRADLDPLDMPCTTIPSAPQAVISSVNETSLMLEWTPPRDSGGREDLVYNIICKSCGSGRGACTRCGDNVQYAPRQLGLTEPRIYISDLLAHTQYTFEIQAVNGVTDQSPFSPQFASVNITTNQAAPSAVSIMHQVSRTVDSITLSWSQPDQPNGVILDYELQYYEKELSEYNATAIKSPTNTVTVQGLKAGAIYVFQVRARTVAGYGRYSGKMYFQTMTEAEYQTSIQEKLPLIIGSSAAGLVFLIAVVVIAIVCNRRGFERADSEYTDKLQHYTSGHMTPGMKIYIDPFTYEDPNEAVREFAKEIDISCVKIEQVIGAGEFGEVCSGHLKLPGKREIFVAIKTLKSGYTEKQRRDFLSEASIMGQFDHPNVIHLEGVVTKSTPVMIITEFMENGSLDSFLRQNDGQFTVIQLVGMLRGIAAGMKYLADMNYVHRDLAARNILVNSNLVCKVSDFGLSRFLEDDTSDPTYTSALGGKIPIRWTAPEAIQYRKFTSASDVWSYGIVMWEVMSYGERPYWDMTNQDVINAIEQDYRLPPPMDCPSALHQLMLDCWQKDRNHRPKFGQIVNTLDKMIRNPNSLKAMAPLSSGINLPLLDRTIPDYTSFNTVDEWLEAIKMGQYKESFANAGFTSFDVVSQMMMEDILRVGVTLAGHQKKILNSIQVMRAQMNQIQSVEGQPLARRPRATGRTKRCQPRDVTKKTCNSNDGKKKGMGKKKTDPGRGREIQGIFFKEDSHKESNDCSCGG
# [13] = target: T4, Ephrin type-B receptor 2 (Homo sapiens); details: at 10 µM
# [14] = target: T5, Ephrin type-B receptor 3 (Homo sapiens) (UniProt P54753); details: at 1 µM
# T5 sequence (whole entry): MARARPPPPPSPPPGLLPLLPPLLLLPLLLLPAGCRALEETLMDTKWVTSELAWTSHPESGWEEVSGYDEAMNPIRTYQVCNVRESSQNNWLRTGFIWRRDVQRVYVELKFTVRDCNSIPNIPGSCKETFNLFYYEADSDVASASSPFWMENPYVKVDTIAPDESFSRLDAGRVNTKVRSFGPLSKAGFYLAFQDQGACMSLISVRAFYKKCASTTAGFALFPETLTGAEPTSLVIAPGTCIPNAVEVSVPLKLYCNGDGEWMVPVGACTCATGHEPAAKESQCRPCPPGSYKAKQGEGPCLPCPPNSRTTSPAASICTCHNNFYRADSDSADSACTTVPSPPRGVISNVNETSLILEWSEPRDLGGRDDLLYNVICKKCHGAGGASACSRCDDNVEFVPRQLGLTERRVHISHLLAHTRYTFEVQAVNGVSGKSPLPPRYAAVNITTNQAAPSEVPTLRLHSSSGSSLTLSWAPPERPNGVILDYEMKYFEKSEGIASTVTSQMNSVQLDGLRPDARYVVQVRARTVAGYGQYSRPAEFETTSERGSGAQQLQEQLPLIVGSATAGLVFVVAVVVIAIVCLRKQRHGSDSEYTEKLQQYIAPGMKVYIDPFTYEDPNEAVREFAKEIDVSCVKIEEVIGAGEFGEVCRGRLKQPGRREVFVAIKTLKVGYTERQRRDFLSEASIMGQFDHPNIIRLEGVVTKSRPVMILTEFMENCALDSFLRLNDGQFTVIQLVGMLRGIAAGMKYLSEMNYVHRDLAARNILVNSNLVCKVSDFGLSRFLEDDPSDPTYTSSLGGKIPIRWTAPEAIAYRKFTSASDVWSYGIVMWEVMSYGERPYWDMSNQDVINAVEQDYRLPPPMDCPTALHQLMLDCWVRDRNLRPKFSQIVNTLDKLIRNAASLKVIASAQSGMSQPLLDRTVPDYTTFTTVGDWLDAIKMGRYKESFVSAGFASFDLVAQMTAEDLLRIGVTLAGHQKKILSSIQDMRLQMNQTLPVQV
# [15] = target: T5, Ephrin type-B receptor 3 (Homo sapiens); details: at 10 µM
# [16] = target: T6, Ephrin type-B receptor 4 (Homo sapiens) (UniProt P54760); details: at 1 µM
# T6 sequence (whole entry): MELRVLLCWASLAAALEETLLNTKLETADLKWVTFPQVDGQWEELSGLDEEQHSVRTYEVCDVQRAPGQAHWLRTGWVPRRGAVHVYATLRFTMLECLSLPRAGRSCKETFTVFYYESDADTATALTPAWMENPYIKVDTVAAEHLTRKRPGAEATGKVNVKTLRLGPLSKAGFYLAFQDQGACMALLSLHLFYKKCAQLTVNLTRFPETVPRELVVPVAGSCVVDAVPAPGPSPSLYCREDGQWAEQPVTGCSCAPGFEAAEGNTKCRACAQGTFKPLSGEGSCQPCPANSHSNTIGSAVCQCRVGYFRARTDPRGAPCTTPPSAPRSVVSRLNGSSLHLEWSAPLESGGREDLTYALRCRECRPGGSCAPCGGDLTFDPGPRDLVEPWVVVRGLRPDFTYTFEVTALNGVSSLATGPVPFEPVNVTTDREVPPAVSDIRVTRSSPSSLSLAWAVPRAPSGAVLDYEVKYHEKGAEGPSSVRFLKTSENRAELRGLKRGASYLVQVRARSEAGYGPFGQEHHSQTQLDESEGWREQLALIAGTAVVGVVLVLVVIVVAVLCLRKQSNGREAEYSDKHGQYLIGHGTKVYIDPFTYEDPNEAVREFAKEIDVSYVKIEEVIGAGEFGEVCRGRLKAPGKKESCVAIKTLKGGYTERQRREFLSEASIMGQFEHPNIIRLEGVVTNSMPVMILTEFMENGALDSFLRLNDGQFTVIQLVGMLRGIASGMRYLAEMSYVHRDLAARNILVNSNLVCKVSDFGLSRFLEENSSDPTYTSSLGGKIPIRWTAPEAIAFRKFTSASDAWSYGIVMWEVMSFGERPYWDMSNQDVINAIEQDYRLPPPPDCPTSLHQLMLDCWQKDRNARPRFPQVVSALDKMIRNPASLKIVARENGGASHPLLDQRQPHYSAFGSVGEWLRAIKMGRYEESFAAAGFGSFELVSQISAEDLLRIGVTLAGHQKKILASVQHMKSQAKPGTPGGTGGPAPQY
# [17] = target: T6, Ephrin type-B receptor 4 (Homo sapiens); details: at 10 µM
# [18] = target: Receptor tyrosine-protein kinase erbB-4 (Homo sapiens) (UniProt Q15303); details: at 1 µM
# Chain of Receptor tyrosine-protein kinase erbB-4 (Homo sapiens) (Q15303 whole entry): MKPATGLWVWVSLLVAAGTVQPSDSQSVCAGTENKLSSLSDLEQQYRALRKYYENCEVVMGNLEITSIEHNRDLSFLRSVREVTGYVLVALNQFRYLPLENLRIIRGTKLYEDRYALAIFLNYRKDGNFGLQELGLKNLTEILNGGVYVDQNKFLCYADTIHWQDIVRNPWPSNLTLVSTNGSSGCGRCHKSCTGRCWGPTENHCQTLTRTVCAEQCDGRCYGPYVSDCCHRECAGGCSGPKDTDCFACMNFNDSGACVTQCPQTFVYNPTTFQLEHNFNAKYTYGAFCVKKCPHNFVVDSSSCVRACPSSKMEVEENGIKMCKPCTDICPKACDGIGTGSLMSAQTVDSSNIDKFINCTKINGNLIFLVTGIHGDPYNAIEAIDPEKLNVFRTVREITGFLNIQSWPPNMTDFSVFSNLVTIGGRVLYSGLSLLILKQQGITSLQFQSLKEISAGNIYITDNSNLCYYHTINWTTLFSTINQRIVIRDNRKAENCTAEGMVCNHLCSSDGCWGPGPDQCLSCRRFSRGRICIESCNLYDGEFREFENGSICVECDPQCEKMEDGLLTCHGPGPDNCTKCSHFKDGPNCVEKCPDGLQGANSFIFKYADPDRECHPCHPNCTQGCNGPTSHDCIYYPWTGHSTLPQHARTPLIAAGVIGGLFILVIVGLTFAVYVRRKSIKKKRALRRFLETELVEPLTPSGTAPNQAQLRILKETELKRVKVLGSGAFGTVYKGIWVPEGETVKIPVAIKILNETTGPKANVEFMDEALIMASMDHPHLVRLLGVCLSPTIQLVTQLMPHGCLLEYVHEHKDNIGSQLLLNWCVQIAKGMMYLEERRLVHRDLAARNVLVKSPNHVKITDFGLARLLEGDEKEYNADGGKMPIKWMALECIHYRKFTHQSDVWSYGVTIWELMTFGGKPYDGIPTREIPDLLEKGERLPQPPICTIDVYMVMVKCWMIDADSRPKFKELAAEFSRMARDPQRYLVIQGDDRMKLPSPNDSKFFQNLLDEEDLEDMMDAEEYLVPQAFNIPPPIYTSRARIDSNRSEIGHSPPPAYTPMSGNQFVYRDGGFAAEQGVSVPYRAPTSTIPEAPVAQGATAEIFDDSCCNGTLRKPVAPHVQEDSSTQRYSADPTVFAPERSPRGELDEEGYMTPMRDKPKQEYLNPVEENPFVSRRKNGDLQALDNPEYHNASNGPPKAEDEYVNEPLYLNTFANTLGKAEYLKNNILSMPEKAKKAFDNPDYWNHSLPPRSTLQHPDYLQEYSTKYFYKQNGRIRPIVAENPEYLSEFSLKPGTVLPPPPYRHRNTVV
# [19] = target: Receptor tyrosine-protein kinase erbB-4 (Homo sapiens) (UniProt Q15303); details: at 10 µM
# [20] = target: Focal adhesion kinase 1 (Homo sapiens) (UniProt Q05397); details: at 1 µM
structure (smiles),measurement,setting,value
O=c1cc(-c2cccc3c2Sc2ccccc2S3)oc(N2CCOCC2)c1,residual activity,[1],94%
same,residual activity,[2],106%
same,residual activity,[3],104%
same,residual activity,[4],113%
same,residual activity,[5],88%
same,residual activity,[6],97%
same,residual activity,[7],98%
same,residual activity,[8],108%
same,residual activity,[9],111%
same,residual activity,[10],97%
same,residual activity,[11],92%
same,residual activity,[12],112%
same,residual activity,[13],126%
same,residual activity,[14],119% (inactive)
same,residual activity,[15],121%
same,residual activity,[16],113%
same,residual activity,[17],118%
same,residual activity,[18],105%
same,residual activity,[19],92%
same,residual activity,[20],109%
